Among the test systems are SR leukemia; RPMI-8226 leukemia; OVCAR-8 ovarian; OVCAR-5 ovarian; OVCAR-4 ovarian; SK-OV-3 ovarian; OVCAR-3 ovarian; HS 578T breast; NCI/ADR-RES ovarian; T-47D breast; BT-549 breast; MDA-MB-435 melanoma; SW-620 colon; MCF7 breast; HCT-116 colon; HCC-2998 colon; KM12 colon; IGROV1 ovarian.
Assay in all cases: NCI-60 one-dose screen, 48 h (100 = growth as untreated, 0 = no growth, -100 = all killed)
What all share (settings): 10 µM unless noted

Each structure is given as a SMILES string. The panel holds about 83,000 compounds, 20% with a hit somewhere; the sample as a whole holds those more often.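 Cells were grown in 96-well plates and exposed to the test compound at a single concentration for 48 hours; results are reported as percent growth, with values below 10 considered active.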 A number with no mark means an inactive call. The source made the active and inactive calls.

`COC(=O)[C@@H]1CC[C@]2(C)[C@H](CC[C@@H]3O[C@@]32C)[C@@]1(C)CC(=O)c1ccoc1`: the growth with SR leukemia was 86.6%; in the test with RPMI-8226 leukemia it was 91.2%; in the test on OVCAR-8 ovarian, 102%; in the test with OVCAR-5 ovarian, 109%; with OVCAR-4 ovarian, 127%; in the test with SK-OV-3 ovarian, 103%. For the same compound, the growth is 105% in the test on OVCAR-3 ovarian; 88.2% in the test with HS 578T breast; 103% in the test with NCI/ADR-RES ovarian; 105% with T-47D breast; 105% with BT-549 breast; 104% in the test on MDA-MB-435 melanoma. Further, the growth was 88.3% with SW-620 colon; 93% in the test with MCF7 breast; 98.4% in the test with HCT-116 colon; 93.1% in the test on HCC-2998 colon; 108% with KM12 colon.
For the compound `O=C(Nc1cccc2c1C(=O)c1cccc(Nc3cccc4c3C(=O)c3cccc(NC(=O)c5ccccc5)c3C4=O)c1C2=O)c1ccccc1`, the growth in the test on SR leukemia was 101%; in the test with RPMI-8226 leukemia, 107%; in the test on OVCAR-8 ovarian it was 96.1%; with OVCAR-5 ovarian it was 114%; in the test with OVCAR-4 ovarian, 118%; in the test with SK-OV-3 ovarian, 101%. In addition, the growth is 123% in the test on OVCAR-3 ovarian; 105% with NCI/ADR-RES ovarian; 116% in the test with T-47D breast; 113% with BT-549 breast; 104% in the test on MDA-MB-435 melanoma; 109% in the test on SW-620 colon. For the same compound, the growth was 107% in the test with MCF7 breast, 109% with HCT-116 colon, 114% in the test on HCC-2998 colon and 114% with KM12 colon.
As to `O=C1/C(=C/c2ccccc2)CN(CCC(=O)N2C/C(=C\c3ccccc3)C(=O)/C(=C/c3ccccc3)C2)C/C1=C\c1ccccc1`, the growth is 16.5% in the test with SR leukemia; -18.8% (active) in the test on RPMI-8226 leukemia; 16.9% in the test on OVCAR-8 ovarian; 91% in the test with OVCAR-5 ovarian; 67.8% in the test on OVCAR-4 ovarian; 70.6% with IGROV1 ovarian. Moreover, the growth in the test on OVCAR-3 ovarian was 32.8%; with HS 578T breast it was 58.1%; with NCI/ADR-RES ovarian, 76.1%; in the test with T-47D breast, 26.6%; in the test on BT-549 breast, 56.3%; in the test with MDA-MB-435 melanoma, -40.7% (active). Also, the growth is 7.07% (active) with SW-620 colon; -2.24% (active) in the test with MCF7 breast; -60.6% (active) in the test with HCT-116 colon; 26.7% with HCC-2998 colon; 10.1% in the test on KM12 colon.
Take `N#CC1=C(N)Oc2c(ccc3ccccc23)C1c1cccs1` (stereo not given): the growth in the test on SR leukemia is -11.2% (active); in the test with RPMI-8226 leukemia, -17.3% (active); in the test on OVCAR-8 ovarian, 17.2%; with OVCAR-5 ovarian, 34.9%; in the test on OVCAR-4 ovarian, 12.6%; with SK-OV-3 ovarian, 5.5% (active). For the same compound, the growth was -38.8% (active) in the test with OVCAR-3 ovarian; 22.3% with HS 578T breast; 14.5% in the test with NCI/ADR-RES ovarian; 64.3% in the test on T-47D breast; 25% in the test on BT-549 breast; -31% (active) in the test on MDA-MB-435 melanoma. For the same compound, the growth with SW-620 colon is 23.8%; in the test with MCF7 breast it was 7.97% (active); in the test with HCT-116 colon, 8.25% (active); with HCC-2998 colon, 16.7%; in the test with KM12 colon, 4.37% (active).
Consider `ClC1=C2NC=NC2n2c(nnc2-c2ccc(Cl)cc2)N1` (stereo not given), for which the growth was 91.9% in the test with SR leukemia; 89.2% with RPMI-8226 leukemia; 96.9% in the test on OVCAR-8 ovarian; 110% in the test with OVCAR-5 ovarian; 116% in the test with OVCAR-4 ovarian; 105% with SK-OV-3 ovarian. For the same compound, the growth in the test with OVCAR-3 ovarian was 120%; in the test with HS 578T breast, 112%; with NCI/ADR-RES ovarian, 108%; with T-47D breast, 90.8%; with BT-549 breast it was 101%; with MDA-MB-435 melanoma, 99.9%. In addition, the growth is 115% with SW-620 colon; 85.6% in the test on MCF7 breast; 98.5% with HCT-116 colon; 102% with HCC-2998 colon; 99.6% in the test with KM12 colon.
On to `C#Cc1nc(Nc2cc(C)[nH]n2)c2ccccc2n1`, for which the growth with SR leukemia is 3.84% (active); in the test on RPMI-8226 leukemia, -16.5% (active); with OVCAR-8 ovarian, -19.2% (active); in the test on OVCAR-5 ovarian, -28.5% (active); in the test on OVCAR-4 ovarian, -55.2% (active); in the test with IGROV1 ovarian it was -62.7% (active). Further, the growth in the test with OVCAR-3 ovarian was -71% (active); with HS 578T breast it was -1.95% (active); in the test with NCI/ADR-RES ovarian, 9.77% (active); with T-47D breast, -36.8% (active); in the test with BT-549 breast it was -34.9% (active); with MDA-MB-435 melanoma, -75.5% (active). In addition, the growth was -25.6% (active) in the test on SW-620 colon; -25.8% (active) in the test on MCF7 breast; -12.7% (active) in the test on HCT-116 colon; -91% (active) with HCC-2998 colon; -73.1% (active) in the test with KM12 colon.
For `CCc1ccc(C(c2ccc(CC)cc2)C(Cl)(Cl)CCl)cc1`, the growth in the test with SR leukemia is 103%; with RPMI-8226 leukemia, 93.6%; in the test on OVCAR-8 ovarian, 110%; with OVCAR-5 ovarian, 99.9%; with OVCAR-4 ovarian, 86.9%; with SK-OV-3 ovarian it was 105%. Further, the growth is 86.3% in the test with OVCAR-3 ovarian; 65.4% with HS 578T breast; 91.3% with NCI/ADR-RES ovarian; 77.6% with T-47D breast; 116% in the test on BT-549 breast; 102% in the test with MDA-MB-435 melanoma. Moreover, the growth was 86.8% with SW-620 colon; 106% in the test on MCF7 breast; 76.3% in the test on HCT-116 colon; 90.1% in the test with HCC-2998 colon; 103% with KM12 colon.
As to `COc1cc(OC)c(/C=C/S(=O)(=O)Cc2ccc(OC)c(N)n2)c(OC)c1`, the growth in the test on SR leukemia is 0.349% (active); in the test with RPMI-8226 leukemia it was 33.1%; in the test with OVCAR-8 ovarian, 11%; in the test with OVCAR-5 ovarian it was 50.5%; with OVCAR-4 ovarian it was 42.1%; with SK-OV-3 ovarian it was 5.23% (active). Moreover, the growth was -27.7% (active) in the test with OVCAR-3 ovarian; 43.8% in the test with HS 578T breast; 10.2% with NCI/ADR-RES ovarian; 44.8% in the test on T-47D breast; 8.17% (active) in the test with BT-549 breast; 2.24% (active) with MDA-MB-435 melanoma. Further, the growth in the test with SW-620 colon was 25.5%; in the test with MCF7 breast it was 12.9%; in the test with HCT-116 colon, 2.03% (active); in the test on HCC-2998 colon, 18.8%; with KM12 colon, 12.9%.

The values are drawn from PubChem BioAssay (NCI).
